Test [1] has as its system Human papillomavirus type 1a protein E7 (residues 44-93). Put plainly: small molecules binding HPV E7 44-93 – biochemical, small-molecule microarray, residues 44-93, 635 nm fluorescence, primary screen (AID 1108).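 Also: E7 fragment applied at 1 µg/mL in TBST for 1 h at 4 C; score combines spot fluorescence with its signal to noise ratio.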 To be noted: fluorescence 635 nm, higher = more signal.
The nature of test [2]: hepatitis C replication reporter changes, two-sided – Huh7 cells, luciferase reporter, HCV replication inhibitor project, primary screen (AID 1109).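 Also: huh7 hepatoma cells harbouring a luciferase neomycin HCV replicon reporter; luciferase luminescence as measure of HCV replicon replication; test concentration not given here.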 To be noted: Huh7 HCV replicon luciferase reporter, 48 h; higher = more signal. In general terms: In a reporter assay the amount or activity of a reporter protein is the signal.
Test [3] deals with Left-right determination factor 2 (Homo sapiens) (UniProt O00292). Put plainly: small molecules binding LEFTY2 protein – biochemical, small-molecule microarray, 635 nm fluorescence scan, primary screen (AID 1110). The following applies: higher = more signal.
Sequence of Left-right determination factor 2 (Homo sapiens) (O00292 whole entry, looked up): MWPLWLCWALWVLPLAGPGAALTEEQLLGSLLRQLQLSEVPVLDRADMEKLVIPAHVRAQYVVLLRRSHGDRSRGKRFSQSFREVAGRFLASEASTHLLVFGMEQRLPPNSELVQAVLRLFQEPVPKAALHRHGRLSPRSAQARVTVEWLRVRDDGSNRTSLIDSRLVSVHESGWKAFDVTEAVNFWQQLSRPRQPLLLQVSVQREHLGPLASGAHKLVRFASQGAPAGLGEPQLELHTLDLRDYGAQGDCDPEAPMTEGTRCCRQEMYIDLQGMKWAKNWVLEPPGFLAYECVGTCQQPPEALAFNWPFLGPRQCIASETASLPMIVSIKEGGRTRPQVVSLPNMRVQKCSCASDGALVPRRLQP
Test [4] concerns the target Calmodulin-1 (Homo sapiens) (UniProt P0DP23). Put plainly: small molecules binding calmodulin-1 with EGTA – biochemical, small-molecule microarray, Cy5-labelled CALM1, profiling panel (AID 1111).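 Also: labelled calmodulin applied in Tris saline Tween buffer holding calcium plus EGTA and DTT.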 The following applies: Cy5-CALM1 binding fluorescence, higher = more signal.
For test [5] the target is unchanged. In words: small molecules binding Ca-loaded calmodulin-1 – biochemical, small-molecule microarray, Cy5-labelled CALM1, plus calcium, artefact control for SMM control-protein annotation, profiling panel (AID 1112).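 Also: score merges spot fluorescence with signal to noise from triplicate slides.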 The following applies: Cy5-CALM1 binding fluorescence, higher = more signal.
Test [6] is described as follows: probe aWnt5a binding to arrayed compounds – biochemical, biotinylated probe, 635/667 nm fluorescence, primary screen (AID 1113).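 Also: score merges 667 nm fluorescence intensity with signal-to-noise per printed feature.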 The following applies: small-molecule microarray, higher = more signal.
A short description of test [7]: probe aShh binding to arrayed compounds – biochemical, biotinylated probe, 635/667 nm fluorescence, primary screen (AID 1114).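 Also: probe is biotin-labelled aShh protein from a stem cell growth factor screen; measures binding of labelled protein to compounds printed on the slide; score merges feature fluorescence at 667 nm with signal-to-noise.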 To be noted: small-molecule microarray, higher = more signal.
Test [8] is described as follows: probe aNog binding to arrayed compounds – biochemical, biotinylated probe, 635/667 nm fluorescence, primary screen (AID 1115).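 Also: probe is biotinylated aNog protein used at 0.15 µg/mL for 1 h at 4 C; z-score combines 667 nm fluorescence of each spot with its signal to noise.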 To be noted: small-molecule microarray, higher = more signal.
Test [9] deals with Torsin-1A-interacting protein 1 (Homo sapiens) (UniProt Q5JTV8). Put plainly: compound microarray binding of lysate hLAP1 – cell lysate, small-molecule microarray, COS7 lysate, 635/667 nm fluorescence, primary screen (AID 1116). The following applies: 635 nm fluorescence, higher = more signal.
Sequence of Torsin-1A-interacting protein 1 (Homo sapiens) (Q5JTV8 whole entry, looked up): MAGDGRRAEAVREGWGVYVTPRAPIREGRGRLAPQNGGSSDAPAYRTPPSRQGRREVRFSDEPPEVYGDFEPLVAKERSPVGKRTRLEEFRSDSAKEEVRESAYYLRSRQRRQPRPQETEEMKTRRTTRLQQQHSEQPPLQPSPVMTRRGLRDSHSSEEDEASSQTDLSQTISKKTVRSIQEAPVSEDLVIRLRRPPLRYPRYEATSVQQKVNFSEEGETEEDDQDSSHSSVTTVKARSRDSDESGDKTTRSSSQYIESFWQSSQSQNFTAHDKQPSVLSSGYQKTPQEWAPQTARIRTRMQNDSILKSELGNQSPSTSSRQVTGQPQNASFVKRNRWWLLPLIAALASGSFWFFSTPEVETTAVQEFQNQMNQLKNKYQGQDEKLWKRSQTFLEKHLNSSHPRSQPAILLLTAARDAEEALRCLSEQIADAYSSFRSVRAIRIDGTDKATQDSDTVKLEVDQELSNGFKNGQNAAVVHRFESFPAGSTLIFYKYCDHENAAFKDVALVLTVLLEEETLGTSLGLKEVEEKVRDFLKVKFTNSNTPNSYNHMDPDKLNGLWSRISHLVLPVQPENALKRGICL
For test [10], the target named is Alpha-bungarotoxin (Bungarus multicinctus) (UniProt P60615). In words: compounds binding labelled alpha-BTX control protein – biochemical, small-molecule microarray, Alexa647 label, 635/667 nm fluorescence, artefact control for SMM control protein annotation, profiling panel (AID 1117). The following applies: alpha-BTX-A647 binding fluorescence, higher = more signal.
Sequence of Alpha-bungarotoxin (Bungarus multicinctus) (P60615 whole entry, looked up): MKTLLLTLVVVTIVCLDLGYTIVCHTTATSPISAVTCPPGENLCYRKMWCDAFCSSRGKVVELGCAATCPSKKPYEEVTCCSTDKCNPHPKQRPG

In the next test the target is Albumin (Bos taurus) (UniProt P02769). Put plainly: compounds binding labelled BSA control protein – biochemical, small-molecule microarray, Alexa647 label, 635/667 nm fluorescence, artefact control for SMM control protein annotation, profiling panel (AID 1118).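 Also: score merges 667 nm emission intensity and signal-to-noise per printed compound spot.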 To be noted: BSA-A647 binding, fluorescence 635 nm, higher = more signal.
Sequence of Albumin (Bos taurus) (P02769 whole entry, looked up): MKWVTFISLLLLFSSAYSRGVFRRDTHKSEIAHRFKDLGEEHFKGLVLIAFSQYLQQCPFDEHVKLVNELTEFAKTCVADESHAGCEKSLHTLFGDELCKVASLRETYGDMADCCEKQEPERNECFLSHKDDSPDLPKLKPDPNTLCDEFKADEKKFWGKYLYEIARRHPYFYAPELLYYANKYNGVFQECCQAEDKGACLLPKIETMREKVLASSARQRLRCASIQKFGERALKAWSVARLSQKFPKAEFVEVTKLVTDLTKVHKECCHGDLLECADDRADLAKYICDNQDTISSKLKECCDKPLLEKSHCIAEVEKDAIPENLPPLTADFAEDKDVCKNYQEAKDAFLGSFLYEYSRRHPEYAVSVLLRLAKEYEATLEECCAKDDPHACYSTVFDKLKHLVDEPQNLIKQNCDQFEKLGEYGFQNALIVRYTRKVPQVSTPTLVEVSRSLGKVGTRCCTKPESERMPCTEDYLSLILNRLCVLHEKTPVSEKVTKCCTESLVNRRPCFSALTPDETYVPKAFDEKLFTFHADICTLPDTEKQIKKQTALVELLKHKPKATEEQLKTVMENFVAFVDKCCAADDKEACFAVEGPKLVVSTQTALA
A short description of test [11]: probe aXIP binding to arrayed compounds – biochemical, NeuroSMM set, 635/667 nm fluorescence, primary screen (AID 1119).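 Also: probe is the protein aXip251-270 applied at 1 µg/mL to compound-printed slides; binding of probe to printed compounds measured as 667 nm fluorescence plus signal to noise.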 To be noted: small-molecule microarray, higher = more signal, called active from +8 up or from −8 down.
Test [12] is described as follows: probe aNOTCH3 binding on compound microarray – biochemical, small-molecule microarray, 635/667 nm fluorescence, primary screen (AID 1120).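 Also: probe is a biotin-tagged antibody raised against NOTCH3 rather than NOTCH3 protein; score merges spot fluorescence near 667 nm with spot signal to noise.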 To be noted: higher = more signal.
Test [13] in a line: probe aNOTCH2 binding on compound microarray – biochemical, small-molecule microarray, 635/667 nm fluorescence, primary screen (AID 1121).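 Also: score merges feature fluorescence read at 667 nm with its signal to noise.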 To be noted: higher = more signal.
Test [14] has as its target Carbonic anhydrase 2 (Homo sapiens) (UniProt P00918). In words: compounds binding carbonic anhydrase 2 – biochemical, small-molecule microarray, Alexa647-labelled CAII, profiling panel (AID 1122). To be noted: CAII-A647 binding fluorescence, higher = more signal.
The nature of test [15]: COS7 lysate on small-molecule microarray, probe aHis, 635 nm (AID 1123).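 Also: z-score combines 667nm fluorescence intensity with signal-to-noise per printed compound spot.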 To be noted: COS7 cell lysate, fluorescence, higher = more signal.
A short description of test [16]: probe aLAP1 signal on lysate-treated microarray – cell lysate, small-molecule microarray, COS7 lysate, primary screen (AID 1124).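 Also: lysate comes from COS7 cells expressing LAP1 and is applied at 0.3 µg/mL; score merges spot fluorescence near 667 nm with signal-to-noise over triplicate slides.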 To be noted: probe aLAP1, fluorescence, higher = more signal.
In a further test the test system is Sam68 (KHDRBS1). Put plainly: compounds binding KHDRBS1 protein – biochemical, small-molecule microarray, 635 nm fluorescence, primary screen (AID 1125).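 Also: score merges 667 nm channel intensity with signal to noise over triplicate slides.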 To be noted: higher = more signal.
The subject of test [17] is Chordin-like protein 2 (CHRDL2). Put plainly: compounds binding chordin-like 2 – biochemical, small-molecule microarray, 635 nm fluorescence, primary screen (AID 1126).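 Also: printed compound slides probed with Chrdl2 protein at 4 µg/mL for 1 h at 4 C; score merges 667 nm emission intensity with signal to noise over three replicate slides.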 The following applies: fluorescence 635 nm, higher = more signal.
In test [18] the target is Concanavalin-A (Canavalia ensiformis) (UniProt P02866). In words: compounds binding concanavalin A lectin – biochemical, small-molecule microarray, Alexa647 label, 635 nm, artefact control for SMM control protein annotation, primary screen (AID 1127).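 Also: z combines 667 nm emission intensity with signal-to-noise across three replicate slides.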 The following applies: ConA-A647 binding fluorescence, higher = more signal.
Sequence of Concanavalin-A (Canavalia ensiformis) (P02866 whole entry, looked up): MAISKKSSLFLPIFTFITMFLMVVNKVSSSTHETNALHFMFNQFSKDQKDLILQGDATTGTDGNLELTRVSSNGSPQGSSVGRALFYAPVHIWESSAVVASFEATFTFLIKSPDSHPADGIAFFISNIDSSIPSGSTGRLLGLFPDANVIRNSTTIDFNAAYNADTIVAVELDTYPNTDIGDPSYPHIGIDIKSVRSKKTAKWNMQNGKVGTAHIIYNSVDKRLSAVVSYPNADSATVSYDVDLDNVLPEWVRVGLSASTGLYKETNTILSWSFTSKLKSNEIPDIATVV

Molecules are shown by their SMILES. The source made the active and inactive calls.

Turning to `CC(C)(C)OC(=O)CC[C@]1(C(=O)NCCN2CCOCC2)N=C(c2ccc(OCCCO)cc2)O[C@H]1c1ccccc1CN=[N+]=[N-]`, the composite z-score in [1] is 0.309; in test [3], 0.0415; in test [4], 1.12; in [5], 0.608; in test [6], -0.0944; in test [7], 0.0469. Also, the composite z-score is 0.816 in test [8]; 2.12 in [9]; 2.01 in test [10]; 0.433 in the test with Albumin (Bos taurus); 0.145 in test [12]; -0.057 in test [13]. Besides, the composite z-score in [14] was 0.865; in test [15], 2.05; in test [16], 0.663; with Sam68 (KHDRBS1), 1.32; in [17], -1.1; in test [18], 0.922. Also, the z-score in [2] was -1.77. Also, the composite Z-score in test [11] was 0.192 (inactive).

Consider `CC(C)C[C@@H]1NC(=O)[C@H](CC(C)C)NC(=O)[C@@]23C(=O)N[C@@H](Cc4ccccc4)C2[C@H](C)[C@@]2(C)O[C@H]2C3/C=C/CC/C=C/CNC1=O` (stereo not given in full), for which the composite z-score in test [1] was 1.34; in test [3] it was 0.521; in [4], 0.102; in test [5], -0.747; in test [6] it was -0.101; in test [7], -0.221. For the same compound, the composite z-score in [8] was -0.261; in test [9], 0.292; in test [10] it was 0.683; in the test with Albumin (Bos taurus) it was 0.734; in test [12], -0.0657; in [13] it was -0.118. Moreover, the composite z-score in [14] is 0.578; in test [15], 0.268; in test [16], -0.219; in the test with Sam68 (KHDRBS1) it was 1.05; in [17] it was 0.702; in test [18], 1.02. Besides, the z-score in test [2] was -1.24. Also, in test [11], the composite Z-score is -0.392 (inactive).

As for `CO[C@@H]1COC(=O)CC=C[C@@H](C)[C@H](OC)COC(=O)CC=C[C@H]1C`, the composite z-score in [1] is -0.255; in [3] it was 0.599; in [4], -0.888; in [5], -1.49; in test [6], -0.24; in [7], 0.0796. The composite z-score in [8] was 0.563; in test [9], -0.176; in test [10] it was -0.587; with Albumin (Bos taurus), -0.978; in [12] it was -0.103; in test [13], -0.169. Further, the composite z-score was -0.374 in test [14]; -0.168 in test [15]; -0.412 in test [16]; -0.345 in the test on Sam68 (KHDRBS1); 1.48 in [17]; -0.362 in test [18]. The same compound gave a z-score in test [2] of 0.353. For the same compound, the composite Z-score in [11] was 0.413 (inactive).

As to `COC(=O)C1=CC(c2ccc(CO)cc2)=CC(C2CC2)N(Cc2sc3ccccc3c2Cl)C=C1C(=O)OC` (stereo not given), the composite z-score in [1] came out at 1.29; in test [3], 0.204; in [4], 2.45; in test [5] it was 0.975; in test [6] it was 0.0017; in [7], 0.246. Besides, the composite z-score in [8] was 1.38; in test [9] it was 2.42; in test [10] it was 2.75; with Albumin (Bos taurus), 0.971; in test [12], 0.3; in test [13] it was 0.101. The composite z-score turned out to be 0.866 in test [14]; 2.78 in test [15]; 0.58 in [16]; 1.31 in the test on Sam68 (KHDRBS1); 0.185 in test [17]; 1.16 in test [18]. Besides, the z-score in test [2] was -1.27. Further, the composite Z-score in [11] was 0.152 (inactive).

Take `CO[C@H]1COC(=O)[C@@H](Cc2ccccc2)NC(=O)[C@@H](C)COC(=O)CC=C[C@@H]1C`: the composite z-score in [1] is -0.661; in test [3], 0.831; in test [4], -2.36; in [5] it was -2.14; in test [6], -0.133; in [7], -0.124. For the same compound, the composite z-score is -0.234 in test [8]; -0.0159 in test [9]; -0.39 in [10]; -1.03 in the test with Albumin (Bos taurus); -0.095 in test [12]; -0.14 in test [13]. Further, the composite z-score is -0.498 in [14]; -0.875 in test [15]; -0.422 in [16]; -0.0602 in the test with Sam68 (KHDRBS1); 1.24 in test [17]; -0.773 in test [18]. For the same compound, the z-score in test [2] stood at 0.413. The composite Z-score in [11] is -0.179 (inactive).

Values taken from PubChem BioAssay.
